# Source: PubChem
# CHO-K1 Ca antag – nonselective inhibitor or artifact in parental CHO-K1 cells | inhibition, % at 3 µM | 0.6% of 360,000 active | ATP-induced calcium, Fluo-8 fluorescence;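 active means inhibition above a per-plate cutoff, the plate's mean sample inhibition plus 3 SD, cut at about 24% in these data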;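 further: 0% = DMSO plus EC80 ATP and 100% = DMSO alone without ATP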
# M1 ag – human M1 muscarinic receptor agonism; activation, % at 3 µM; CHO-K1 hM1, Fluo-8 calcium fluorescence, agonist mode; 0% DMSO, 100% acetylcholine EC100; P11229; 0.33% of 360,000 active;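 active means activation above the run's mean compound activation plus 3 SD, cut at about 16% in these data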;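 further: peak over basal fluorescence ratio within a 140 s kinetic read after compound addition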
# Target sequence (P11229 whole entry, looked up): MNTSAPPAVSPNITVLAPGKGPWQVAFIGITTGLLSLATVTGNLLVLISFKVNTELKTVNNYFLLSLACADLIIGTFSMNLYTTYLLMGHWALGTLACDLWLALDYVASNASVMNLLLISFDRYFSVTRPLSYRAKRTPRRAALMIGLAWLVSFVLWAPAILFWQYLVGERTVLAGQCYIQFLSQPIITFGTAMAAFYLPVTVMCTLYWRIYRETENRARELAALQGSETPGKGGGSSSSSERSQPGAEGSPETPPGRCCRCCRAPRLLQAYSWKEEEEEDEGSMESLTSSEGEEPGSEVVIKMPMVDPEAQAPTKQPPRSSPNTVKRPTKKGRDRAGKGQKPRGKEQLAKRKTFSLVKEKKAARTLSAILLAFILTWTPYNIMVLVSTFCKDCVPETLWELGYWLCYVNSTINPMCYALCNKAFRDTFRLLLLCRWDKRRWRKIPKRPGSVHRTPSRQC
# M1 ag parental – nonselective activator or artifact in parental CHO-K1 cells | 0.48% of 360,000 active | Fluo-8 calcium fluorescence; scaled to maximal ATP response, vehicle zero | activation, % at 3 µM | AID 602248; in the data active means activation above about 15%;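 further: untransfected CHO-K1 host cells lacking M1 receptor as counterscreen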
# CHRM1 PAM – potentiates human M1 receptor response to acetylcholine; P11229; activation, % at 3 µM; 0.088% of 360,000 active; AID 588819; CHO-K1 hM1, Fluo-8 calcium fluorescence, ACh EC20; 0% = ACh EC20, 100% = maximal ACh; in the data active means activation above about 19%, passing the limit was not always enough
# CHRM1 antagonist – blocks human M1 muscarinic receptor; P11229; CHO-K1 hM1, Fluo-8 calcium fluorescence, ACh EC80 antagonist; inhibition, % at 3 µM; 1.3% of 360,000 active;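 active means percent inhibition above its own plate's cutoff, namely the mean of that plate's compound wells plus 3 SD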;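 further: peak over basal fluorescence ratio during 140 s after agonist addition; 0% = ACh EC80 plus DMSO and 100% = DMSO alone without agonist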
# CHO-K1 Ca PAM – M1 PAM counterscreen hit in parental CHO-K1 cells | 0.02% of 360,000 active | ATP EC20, Fluo-8 calcium fluorescence; 0% at ATP EC20, 100% at ATP max | AID 602247 | activation, % at 3 µM;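 active means activation above the run cutoff, the mean activation of all test compounds plus 3 SD, cut at about 40% in these data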;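 further: peak over basal fluorescence ratio in a 140 s read after ATP addition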
# The depositor's hits bear a star; . = not tested or not shown; ! = a repeat was not active. Rows were chosen to be rich in hits. Some 2.3% of all compounds tested hit in one or more screens of this group.
SMILES,CHO-K1 Ca antag,M1 ag,M1 ag parental,CHRM1 PAM,CHRM1 antagonist,CHO-K1 Ca PAM
COc1cc(C(=O)NC(CCSC)C(=O)OCc2cc([N+](=O)[O-])cc3c2OCOC3)cc(OC)c1OC (centres undefined),-5.9,-1.7,3.9,-8.0,25.9*,10.5
O=C(O)CC(Cc1ccccc1)c1ccc2c(c1)OCO2 (centres undefined),32.7*,-4.1,-0.2,-1.4,13.1,-9.6
Cc1cc(Br)ccc1OCCCCN1CCC(C)CC1,4.9,-11.3,2.5,-26.6,52.9*,-2.4
O=C(CCC(=O)N1CCN(C2CCCCC2)CC1)Nc1nnc(C(F)(F)F)s1,-2.7,3.8,0.7,6.5,3.7,4.8
O=C(OCCO)c1c(C2=CCCCC2)oc2c1C(OCCO)CCC2 (centres undefined),-14.9,.,0.2,.,.,-0.5
COC(=O)[C@H]1C[C@H]2[C@@H]3CC[C@H]4C[C@@H](OC)CC[C@]4(C)[C@H]3CC[C@]2(C)[C@@]2(CCCO2)O1,-25.4,-1.4,0.4,8.6,-10.8,25.6
Cc1cc(C)c(NC(=O)c2ccc3c(c2)C(=O)N(Cc2cccnc2)C3=O)c(C)c1,-7.9,-2.2,2.1,5.5,-5.2,11.9
COc1ccc(C(=O)N/C(=C/c2cccnc2)C(=O)N2CCN(C)CC2)cc1OC,4.1,-2.2,0.6,14.0,-8.2,5.6
Cc1ccc(C(CNS(=O)(=O)c2ccccc2)N2CCN(C)CC2)cc1 (centres undefined),-3.8,-4.1,0.1,25.0*,-21.4,8.9
Cc1c(C(=O)N2CCN(c3ccccc3)CC2)oc2c(Cl)cccc12,-21.0,-1.4,-0.3,7.7,-7.4,13.5
COc1c(O)cc2c(c1O)[C@@H]1OC(CO)C(O)C(O)[C@H]1OC2=O (some centres undefined),-3.8,6.7,0.3,-1.6,-24.8,19.9
Cc1cc(C)c(NC(=O)CN2CCN3CCCC3C2)c(C)c1 (centres undefined),-13.4,5.4,0.4,28.6*!,-19.5,-6.3
CCOC(=O)c1c(C)[nH]c(C)c1S(=O)(=O)N(C)CC(=O)Nc1ccccc1,-9.2,-2.7,0.3,3.7,-1.3,15.1
CCN1CCN(c2ccc(NC(=O)c3cccc(F)c3)cc2Cl)CC1,3.2,-7.8,4.2,-24.6,53.8*,-0.2
Cc1ccc(Nc2nc(CSc3n[nH]c(N)n3)cs2)cc1,-6.2,-1.4,0.5,5.9,-6.9,1.4
CCOC(=O)C1=C[C@@H](C(C)(C)C)N(S(=O)(=O)c2ccc(C)cc2)[C@H]1c1ccccc1Cl,24.2*,-4.0,0.7,-17.5,24.8,-4.7
COCc1nc2ccccc2n1CCc1ccccc1,26.4*,1.1,-0.1,11.0,-6.8,-10.1
Cc1ccc(NC(=O)COc2ccc3c(c2)OCO3)c(Cl)c1,-12.2,6.9,0.7,27.0*,-13.3,10.9
CCCC(=O)N1CCC(Cc2ccccc2)CC1,17.2,5.8,-0.3,13.4,-11.5,-12.0
COc1ccccc1-c1nnc(Nc2nc3c(OC)cccc3s2)o1,-1.4,-2.9,1.2,12.6,-2.2,18.0
CN(C)CCOCCSc1ccc(Cl)cc1,-2.6,-7.0,0.3,-7.9,5.4,18.4
O=C(NCCc1nccs1)C1CCC(=O)N(CCc2ccc(Cl)cc2)C1 (centres undefined),2.5,-3.4,0.5,8.0,-7.4,1.6
CCn1c(NCc2cccs2)nc2ccccc21,-11.7,-3.0,-0.2,15.4,-25.9,1.2
C#CCOC(=O)Nc1ccc(OCC(F)(F)F)nc1,-7.5,-1.9,9.0,6.2,-11.2,17.1
Cc1ccc(S(=O)(=O)N2CCCC2)cc1C(=O)N1CCC(C)CC1,3.6,-1.5,0.0,13.1,-11.2,7.5
SMILES,CHO-K1 Ca antag,M1 ag,M1 ag parental,CHRM1 PAM,CHRM1 antagonist,CHO-K1 Ca PAM
COc1ccc(CNC(=O)c2ccc(N(C)S(=O)(=O)c3ccc(C)cc3)cc2)cc1,25.1*,0.6,0.2,3.7,-0.6,-11.4
O=C(c1ccc(=O)oc1)N1CCN(C(c2ccccc2)c2ccccc2)CC1,-13.1,-12.5,0.6,-32.8,77.1*,12.6
Cc1ccc(-n2c(-c3ccc(Br)cc3)c[n+]3c2CCc2ccc4cccnc4c2-3)cc1,13.5,-5.7,5.2,-20.4,90.9*,14.4
CSc1ncc(CN2CCN(CC=C(C)C)C(CCO)C2)cn1 (centres undefined),-0.8,-9.7,0.4,-13.7,27.4*,12.2
CCSc1nsc(NC(=O)Nc2ccccc2Cl)n1,27.9*,-0.3,6.9,-12.8,18.2,-16.1
O=C1NC[C@@H](CCCCN2C[C@H](Cc3ccccc3)N(Cc3ccccc3)C(=O)C2=O)N(CCc2ccccc2)C1=O,-15.3,.,0.4,.,.,17.5
CCOc1ccccc1CNC(=O)C1CCCN(c2nnc(C)c3c(C)n(-c4ccccc4)nc23)C1 (centres undefined),-22.9,-5.8,-1.8,-18.7,42.8*,4.3
CCCN1C2CCCC1CC(NC(=O)c1ccccc1F)C2 (centres undefined),16.8,-5.1,0.0,-7.0,9.6,-8.0
CN(C)c1nc(-c2ccccc2)nnc1C(F)(F)F,-0.5,-6.3,0.1,5.9,-19.4,17.2
COC(=O)c1c(C(=O)OC)c(-c2ccccc2)n2c1CS(=O)(=O)C2,26.5*,-0.8,-0.2,0.8,-0.8,-6.4
O=C(Nc1ccon1)c1nc[nH]c1C(=O)N1CCN(c2ccccc2)CC1,-11.3,-1.8,0.5,2.6,1.3,16.3
Cn1c(=O)c(NC2CCCCC2)c2c3c(cccc31)C(=O)c1ccccc1-2,10.7,12.9,15.7*,-14.3,16.1,3.0
CC(NC(=O)c1ccc2c(c1)C(=O)N(Cc1cccnc1)C2=O)c1ccccc1 (centres undefined),-1.6,-4.2,0.4,-0.9,4.2,9.5
CC(NS(=O)(=O)c1cccc(C(=O)N(C)Cc2ccc(N3CCOCC3)cc2)c1)c1ccccc1 (centres undefined),-23.1,-1.5,3.2,6.8,-8.1,-6.2
O=C(CSc1nnc(-c2cccc(Br)c2)o1)NCC1CCCO1 (centres undefined),26.4*,0.3,-0.2,4.5,1.5,-12.2
O=C(CC[C@H]1O[C@@H](n2cnc3c(NC(=O)c4ccccc4)ncnc32)[C@H](O)[C@@H]1O)NCC1CCN(Cc2ccccc2)CC1,23.8*,-12.0,1.3,-0.8,3.0,-0.1
CN1CCN(c2ccccc2/C=C2/C(=O)Nc3ccccc32)CC1,-5.5,-10.8,0.1,-30.4,88.7*,10.2
COc1ccccc1-c1sc2cc3c(cc2c1-c1ccc(OCCN2CCOCC2)cc1)OCO3,-16.7,0.5,0.7,-11.5,24.6*,15.9
CN(C)S(=O)(=O)c1ccc(-c2csc(N/N=C/c3ccc(O)cc3)n2)cc1,15.8,-1.0,6.7,-12.2,37.3*,-9.5
O=C(COC(=O)c1c2c(nc3ccccc13)CCCC2)Nc1ccc2c(c1)OCO2,5.1,-0.5,3.9,-7.7,32.2*,-1.2
CC(=O)Nc1ccc(NC(=O)CSc2nnc(-c3cc(C)[nH]n3)n2N)cc1,18.5,-2.6,5.8,6.5,-6.4,-8.6
Cc1coc2cc3oc(=O)c(CCC(=O)NC4CC4)c(C)c3cc12,27.9*,1.6,11.3,-21.1,31.4*,-15.8
